Assay outcomes (PubChem)
Only some compounds are listed: those with a hit (about 3.9% of all), similar ones and a draw of the others.
Platelet DG rel: inhibitors of platelet dense granule secretion, primary screen, cell-based, MLPCN, human platelets. human platelet-rich plasma, SFLLRN dense granule ATP release, luminescence. inhibition, %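 (compounds screened at 7.5 µM in platelet-rich plasma)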. hit rate 0.22% among 300,000. AID 1663, 2009;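 active means mean replicate score, as percent of positive control, at or above 50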
WT yeast gro inh: growth inhibition of WT strain, primary screen, mitochondrial fusion inhibitor project, WT and mutant strains, chemical genetic. mitochondrial fusion phenotypic screen. inhibition, % at 10 µM. hit rate 2.1% among 190,000; in the data active means inhibition above about 58%; tested in S. cerevisiae
PHOSPHO1 block: PubChem AID 1565; Phosphoethanolamine/phosphocholine phosphatase (Homo sapiens), Q8TCT1; recombinant PHOSPHO1, absorbance phosphatase assay; inhibition, % at 13.3 µM; hit rate 1.1% among 290,000; in the data active means inhibition above about 60%
Target sequence (Q8TCT1 whole entry, looked up): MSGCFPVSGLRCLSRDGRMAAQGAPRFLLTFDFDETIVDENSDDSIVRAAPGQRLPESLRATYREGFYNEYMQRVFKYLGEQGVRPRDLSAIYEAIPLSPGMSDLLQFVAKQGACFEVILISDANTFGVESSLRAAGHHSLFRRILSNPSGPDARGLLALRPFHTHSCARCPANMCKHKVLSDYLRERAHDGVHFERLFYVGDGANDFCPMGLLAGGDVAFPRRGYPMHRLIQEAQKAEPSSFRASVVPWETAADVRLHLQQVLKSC
TPT1 inhibitor: Candida albicans TPT1 enzyme inhibitors, primary screen, biochemical, fluorescence polarization; tRNA 2'-phosphotransferase TPT1 (Candida albicans SC5314); recombinant caTPT1, FP RNA substrate dephosphorylation; inhibition, % at 5 µM; hit rate 0.81% among 300,000;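 active means inhibition above the mean of all tested compounds plus 3 SD, set per screening campaign, cut at about 24% in these data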;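 further: plate controls were DMSO alone for no effect and ferristatin control at 100 nM for full effect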
Rtt109 HAT inh: inhibitors of C. albicans Rtt109/Vps75 HAT, primary screen, biochemical, ThioGlo CoA-SH fluorescence, plate reader | Histone acetyltransferase RTT109 (Candida albicans (strain SC5314 / ATCC MYA-2876)), … | purified Rtt109/Vps75, 4 h | inhibition, % at 34.9 µM | hit rate 0.16% among 330,000;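 active means inhibition of at least 50% in every replicate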
SKKanGAS inh: S. pyogenes SKKanGAS growth inhibitors in kanamycin, primary screen, streptokinase expression inhibitor project, SKKanGAS strain, BacTiter-Glo luminescence; 6 h; inhibition, % at 7.5 µM; hit rate 1.3% among 300,000;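 active means mean replicate score, as percent of positive control median, at least 50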;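 further: strain carries kanamycin resistance gene driven by streptokinase promoter and grows in 40 µg/ml kanamycin; loss of luminescence reflects streptokinase promoter inhibition or plain growth inhibition; 0% = median of DMSO wells and 100% = positive control at its reference dose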
* marks the source's active call; other numbers are inactive results; · = not tested or not shown; ! = not active in a repeat.

SMILES | Platelet DG rel | WT yeast gro inh | PHOSPHO1 block | TPT1 inhibitor | Rtt109 HAT inh | SKKanGAS inh
CN1C(=S)SC(C)(C)C1(C)NO (stereo not drawn) | 2.8 | 65.4* | 10.7 | -4.2 | -1.6 | -7.5
Cc1ccc(-n2c(O)c(C=NCc3ccccn3)c3ccccc3c2=O)cc1C | -7.5 | -1.9 | -5.1 | 0.4 | 61.7* | 19.1
CC(=O)c1ccc(S(=O)(=O)Nc2ccccc2C(=O)NC2CC2)cc1 | · | · | · | · | -9.9 | ·
COCCN1CCN(c2cc(-c3ccccc3)nc3cc(-c4cccc(F)c4)nn23)CC1 | -8.2 | 77.1* | 11.1 | -2.3 | 5.6 | 7.5
CCOC(=O)c1sc2nc(C)nc(N3CCCCC3C)c2c1C (stereo not drawn) | -2.2 | 46.7 | -10.0 | -12.0 | -0.6 | 14.4
Cc1cccc(/C=N/n2c(C3CCCCC3)n[nH]c2=S)c1 | 2.8 | · | -28.9 | -3.7 | 12.0 | 12.4
CCOC(=O)Cc1c(Sc2ccccc2)c2ccccc2n1C | -0.8 | 66.3* | -23.9 | -1.7 | -2.9 | -3.1
Cc1ccc(C2=CC(C)(c3ccc(C)cc3)Nc3nc(C(F)(F)F)nn32)cc1 (stereo not drawn) | -0.8 | 71.0* | 16.0 | -3.1 | · | 15.9
COc1ccccc1N(CCC#N)C(=S)Nc1ccc(S(=O)(=O)N2CCOCC2)cc1 | · | · | · | · | 2.8 | ·
O=C1c2ccccc2C2=Nc3ccccc3SC(c3ccc(Cl)cc3)C12 (stereo not drawn) | 20.6 | 82.7* | 5.7 | 3.7 | -4.1 | 78.3*
COc1ccc(CNCCc2ccc(Cl)cc2)cc1OCc1ccccc1 | 2.5 | 82.0* | -3.0 | 1.7 | -3.9 | 2.3
Cc1ccc(C(C)NC(=O)/C(C#N)=C\c2c(C)[nH]c3ccccc23)cc1 (stereo not drawn) | 11.5 | 87.8* | -0.5 | 1.6 | -8.1 | 3.9
CN1CCN(CCCN2c3ccccc3Sc3ccc(C(F)(F)F)cc32)CC1 | -1.1 | 92.6*! | -8.7 | 0.8 | -8.7 | 6.6
CCOC(=O)C(C#N)(Cc1ccc2ccccc2n1)Cc1ccc2ccccc2n1 | · | · | · | · | 14.8 | ·
COc1ccc(S(=O)(=O)NNC(=O)c2ccc(-n3c(C)ccc3C)cc2)cc1 | -13.7 | · | -5.5 | 12.8 | 17.4 | 0.3
CCn1c(SCC(=O)N/N=C/C=C\c2ccco2)nc2ccccc21 | 5.6 | -16.6 | -29.4 | 5.0 | -1.1 | -12.0
COc1ccc(-n2nc(C(=O)NCC(=O)N3CCN(c4cccc(Cl)c4)CC3)c3ccccc3c2=O)c(OC)c1 | 3.7 | · | 36.0 | -2.7 | -1.5 | 21.1
Cn1cccc1C(=O)OCc1csc(-c2ccccc2)n1 | -0.1 | 30.5 | 100.2* | 5.2 | -4.0 | 17.4
N#CC(c1cccc(Cl)c1)c1ccc2c(C(F)(F)F)cc(C(F)(F)F)nc2n1 (stereo not drawn) | 14.8 | 81.2* | 11.7 | -5.1 | 11.3 | 95.0*
CCOP(=O)(NC(c1ccccc1)c1nc2ccccc2[nH]c1=O)OCC (stereo not drawn) | -3.2 | · | 60.8* | -1.5 | 8.5 | -1.0
Cc1nc2c(-c3ccccc3)c(C)nn2c(N)c1-c1ccccc1 | 10.1 | 73.6* | -16.7 | -0.3 | 2.9 | -0.8
FC(F)(F)c1cccc(Nc2nc(N3CCCC3)nc(N3CCCC3)n2)c1 | -3.2 | 52.5 | -2.1 | -5.6 | -3.1 | 75.5*
CCCNC(=O)c1ccc2c(c1)C1C3CCC(C3)C1C(c1ccccc1)N2 (stereo not drawn) | 1.1 | 62.4* | -5.9 | 1.2 | 3.0 | 6.0
CCCn1nc(C(=O)N2CCN(S(=O)(=O)c3ccc(C)c(C)c3)CC2)c2ccccc2c1=O | · | · | · | · | 28.5 | ·
O=c1[nH]c(=O)n([C@H]2C[C@H](O)[C@@H](CO)O2)cc1F | 0.9 | -4.8 | 13.3 | 2.6 | 0.5 | 92.0*
c1ccc(-c2nc(N3CCCCCC3)nc(-n3ccnc3)n2)cc1 | -1.7 | 16.7 | 44.8 | -4.5 | -0.3 | 86.0*
CCCN(CC(=O)Nc1ccccc1OC)CC(=O)c1c(N)n(Cc2ccccc2)c(=O)n(C)c1=O | · | · | · | · | -5.2 | ·
COCCn1c(SCC(=O)c2c(N)n(C3CC3)c(=O)[nH]c2=O)nnc1-c1cccc(C)c1 | · | · | · | · | 17.2 | ·
Cc1nc(NC(=O)c2ccccc2)sc1-c1csc(Nc2ccc(Cl)cc2)n1 | 4.1 | 17.5 | -68.5 | 4.5 | · | 26.1
COc1ccc(C)cc1NC(=O)C(c1ccccc1)N1CCN(CC(=O)NC2CC2)CC1 (stereo not drawn) | · | · | · | · | 4.5 | ·
